PubChem BioAssay (NCI)
Compounds without any hit were thinned out: in the full panel of roughly 83,000, 20% have a hit.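 48-hour exposure, single concentration, 96-well plates; percent growth endpoint where 0 means no net growth. Active: below 10.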 A number with no mark means an inactive call. Active and inactive are the calls of the source.

What was measured:
Assay in all cases: NCI-60 one-dose screen, 48 h (100 = growth as untreated, 0 = no growth, -100 = all killed)
Conditions in all cases: 10 µM
NCI-H23 lung = system: NCI-H23 lung
NCI-H226 lung = system: NCI-H226 lung
NCI-H322M lung = system: NCI-H322M lung
NCI-H460 lung = system: NCI-H460 lung
HOP-92 NSCLC = system: HOP-92 NSCLC
NCI-H522 lung = system: NCI-H522 lung
A549/ATCC NSCLC = system: A549/ATCC NSCLC
786-0 renal = system: 786-0 renal
COLO 205 colon = system: COLO 205 colon
HOP-62 NSCLC = system: HOP-62 NSCLC

Compound	growth (NCI-H23 lung)	growth (NCI-H226 lung) [%]	growth (NCI-H322M lung)	growth (NCI-H460 lung)	growth (HOP-92 NSCLC)	growth (NCI-H522 lung)	growth (A549/ATCC NSCLC)	growth (786-0 renal)	growth (COLO 205 colon)	growth (HOP-62 NSCLC)
NS(=O)(=O)c1ccc(N=Nc2c(O)n(CC(=O)Nc3ccccc3Br)c3ccccc23)cc1	40%	14.4	50.3%	26.4%	38.7%	32.6%	19.8%	20.1%	5.92% (active)	–
COc1ccc(C(C)=C(c2ccc(OCCCN(C)C)cc2)c2ccc(OCCCN(C)C)cc2)cc1	-95.6% (active)	–	-97.1% (active)	-44.2% (active)	-74.5% (active)	-92.7% (active)	–	-82.6% (active)	-90.2% (active)	-92.2% (active)
COc1cccc(-c2ccnc(/N=C(\N)Nc3ccc(S(=O)(=O)Nc4nc(C)cc(C)n4)cc3)n2)c1	98.2%	–	107%	106%	106%	91.5%	102%	101%	114%	84.6%
COc1ccc(C(=O)Nc2ccc(-c3ccc4c(c3)NC(=O)/C4=C\c3ccc[nH]3)cc2)cc1	41.5%	–	86.6%	14.9%	97.5%	64.2%	74.4%	20.4%	48.1%	63.1%
C=CC(=O)Nc1nc(-c2cccc(NS(=O)(=O)c3cccc4c(N(C)C)cccc34)c2)cs1	-3.14% (active)	–	56.2%	-32.8% (active)	-49.2% (active)	-76.9% (active)	19.3%	-82.5% (active)	-56.3% (active)	–
NC(=Nc1ccc(OCCCCCCCCn2ccnn2)cc1)c1ccccc1	20.1%	–	60.3%	–	74.2%	–	24.4%	45.7%	–	18.2%
O=C1c2ccccc2C(=O)c2c1c(C(=O)c1ccc(Cl)cc1)n1c2ccc2c3ccccc3ccc21	96%	–	113%	109%	98.6%	93.5%	102%	110%	128%	92.5%
S=c1nc(-c2ccccc2)cc(-c2cc3ccccc3nc2Cl)[nH]1	78.5%	–	98.5%	90.4%	75.9%	57.8%	86.1%	90.5%	96.3%	72.7%
N#Cc1c(-c2ccc(Cl)cc2)cc(-c2ccccc2)nc1OCc1ccccc1	76.7%	–	96.6%	51.9%	90.8%	69.3%	73.8%	107%	106%	84.9%
CS(=O)(=O)Nc1ccc(-c2ccc3c(c2)ncn3-c2ccc(NC(=O)Nc3ccc(Cl)c(C(F)(F)F)c3)cc2)cc1	-70.3% (active)	–	-42.9% (active)	0.554% (active)	-43.5% (active)	-87.6% (active)	-75.1% (active)	-77.9% (active)	-90.4% (active)	-87.1% (active)
COc1ccc(-c2nc(S(=O)(=O)c3ccc(C)cc3)c(S(C)(=O)=O)o2)cc1	-78.1% (active)	–	89.6%	4.05% (active)	-75% (active)	-96.6% (active)	81.2%	-33.4% (active)	-88.7% (active)	84%
COc1ccc(-c2cc(C(=O)N=Nc3c(O)[nH]c4ccc(F)cc34)c3ccccc3n2)cc1	44.4%	–	76.4%	44.2%	87.1%	70.8%	88.3%	63.5%	103%	110%
CN1CCN(Cc2ccc(C(=O)Nc3cccc(Nc4ccc5cc(O)ccc5n4)c3)cc2C(F)(F)F)CC1	-66% (active)	–	-28.9% (active)	-74.6% (active)	-46.2% (active)	-68.8% (active)	-11.5% (active)	-47% (active)	-85.4% (active)	-66.5% (active)
COc1cc(/C=C/C(=O)c2ccc(F)cc2)ccc1Oc1nc(Nc2ccc(F)cc2)nc(N(C)C)n1	66.8%	–	79.1%	69.6%	65.6%	62.3%	74.1%	71%	118%	93.5%
COc1cc(C2CC(c3ccccc3)=Nc3c(N)nc(N)nc3N2)ccc1Oc1nc(Nc2ccc(F)cc2)nc(N(C)C)n1 (centres undefined)	43.9%	–	71.7%	10.6%	16.3%	65.6%	66.3%	43.4%	28%	85.7%
O=c1c2ccccc2nc(COc2ccccc2)n1/N=C/c1ccc(N2CCOCC2)cc1	59.2%	–	66.6%	66.2%	-1.3% (active)	33.6%	73.7%	45.5%	80.8%	18.4%
COc1ccccc1C(=O)NNC(=O)CSc1nc2c(c(=O)[nH]1)CCCC2	91.4%	–	103%	111%	86.2%	104%	106%	115%	113%	93.5%
CCCSc1nc(NC2CC2)c(C#N)c(-c2ccc(OC)cc2)n1	96.4%	–	89.3%	–	77.7%	93.3%	71.8%	77.1%	134%	84.6%
CC(=O)NNc1ccc2nnc(-c3ccc(Br)cc3)n2n1	91.5%	–	107%	106%	103%	85.3%	95.9%	86.3%	109%	82.5%
COc1ccc(CN2[C@H](C(=O)NCCCCCCC(=O)NO)Cc3c([nH]c4ccccc34)[C@H]2C2CC2)cc1	-17.5% (active)	–	9.54% (active)	6.41% (active)	-24.5% (active)	-44.6% (active)	17.3%	17.4%	-94.8% (active)	14%
COc1ccccc1NCc1ccc(CO)n1-c1ccc(C)cc1	94.3%	–	100%	111%	80.5%	93.7%	–	104%	120%	88.1%
O=C(Nc1cccc(C(F)(F)F)c1)c1cncc(C#Cc2cnc3ccc(N4CCOCC4)nn23)c1	-58.7% (active)	–	5.52% (active)	0.042% (active)	-48% (active)	-34.1% (active)	7.95% (active)	-22.9% (active)	-48% (active)	6.8% (active)
CCOP(=O)(OCC)O[C@H]1CC[C@]2(C)[C@H]3CC[C@@H]4[C@@H]([C@](C)(O)CCC=C(C)C)CC[C@@]4(C)[C@]3(C)CC[C@H]2C1(C)C	15.4%	–	74.1%	11.2%	2.88% (active)	1.32% (active)	22.1%	23.3%	-33% (active)	57.3%
COc1ccc(-c2ccc(/C=N/NC(=O)c3[nH]c4ccc(Br)cc4c3-c3ccccc3)o2)cc1	50%	–	70.4%	16.8%	85.9%	-44.1% (active)	42.5%	34.9%	63.1%	47.2%
CC(=O)Nc1ccc(-c2cn(-c3cccc(C(=O)Nc4cc(CN5CCOCC5)cc(C(F)(F)F)c4)c3)nn2)cn1	-92.6% (active)	–	-94.3% (active)	-65.3% (active)	-77.5% (active)	-53.2% (active)	-74.7% (active)	-86% (active)	-91.5% (active)	-64.1% (active)
CC1(c2ccccc2)NC(=O)N(CC(=O)Nc2ccc(C(=O)/C=C/c3ccc(Br)cc3)cc2)C1=O (centres undefined)	64.4%	–	78.1%	59.5%	25.1%	64.3%	38.9%	12.8%	64.1%	61.9%
O=C1CCC(N2Cc3c(NCc4ccc(-c5ccccc5)cc4)cccc3C2=O)C(=O)N1 (centres undefined)	72.9%	–	77.2%	36.4%	24.3%	82.7%	71.6%	70.8%	82%	74.4%
CC1=N/C(=C\c2ccc(N(C)C)cc2)C(=O)N1CCc1ccc(S(N)(=O)=O)cc1	98.5%	–	107%	107%	96.5%	87.2%	93.2%	101%	113%	84.4%
CC(=O)NS(=O)(=O)c1ccc(NC(=O)CSC2=NC(c3ccccc3)C(C(C)=O)=C(C)N2)cc1 (centres undefined)	97.5%	–	105%	121%	134%	98.4%	98.1%	103%	126%	103%
